According to PubChem BioAssay (NCI):
Compounds without any hit were thinned out: in the full panel of roughly 83,000, 20% have a hit.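 Plates (96-well) were seeded with cells, treated with compound at one concentration, and incubated for 48 hours before percent growth was determined.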 A number with no mark means an inactive call. Active and inactive are the calls of the source. How the source made its calls: active means growth percent below 10; inactive means the rest.

Assays:
Assay in all cases: NCI-60 one-dose screen, 48 h (100 = growth as untreated, 0 = no growth, -100 = all killed)
Settings in all cases: 10 µM unless noted
NCI-H23 lung = test system: NCI-H23 lung
NCI-H226 lung = test system: NCI-H226 lung
NCI-H322M lung = test system: NCI-H322M lung
HOP-62 NSCLC = test system: HOP-62 NSCLC
NCI-H460 lung = test system: NCI-H460 lung
HOP-92 NSCLC = test system: HOP-92 NSCLC
NCI-H522 lung = test system: NCI-H522 lung
A549/ATCC NSCLC = test system: A549/ATCC NSCLC
786-0 renal = test system: 786-0 renal
COLO 205 colon = test system: COLO 205 colon
DU-145 prostate = test system: DU-145 prostate
K-562 leukemia = test system: K-562 leukemia
MALME-3M melanoma = test system: MALME-3M melanoma
MDA-MB-231 breast = test system: MDA-MB-231 breast
RXF 393 renal = test system: RXF 393 renal
SF-268 CNS = test system: SF-268 CNS
SF-295 CNS = test system: SF-295 CNS
SF-539 CNS = test system: SF-539 CNS
UACC-257 melanoma = test system: UACC-257 melanoma
M14 melanoma = test system: M14 melanoma

Structure (SMILES) | growth (NCI-H23 lung) | growth (NCI-H226 lung) [%] | growth (NCI-H322M lung) [%] | growth (HOP-62 NSCLC) | growth (NCI-H460 lung) | growth (HOP-92 NSCLC) | growth (NCI-H522 lung) | growth (A549/ATCC NSCLC) | growth (786-0 renal) | growth (COLO 205 colon) | growth (DU-145 prostate) | growth (K-562 leukemia) | growth (MALME-3M melanoma) | growth (MDA-MB-231 breast) | growth (RXF 393 renal) | growth (SF-268 CNS) | growth (SF-295 CNS) | growth (SF-539 CNS) | growth (UACC-257 melanoma) | growth (M14 melanoma)
CCOC(=O)c1c(C)nc2c(c1N)CC(=O)N2Cc1cc(F)cc(Cl)c1 | 81.8% | 89.1 | 107 | 89.7% | 98.1% | 78.1% | 66.8% | 82.8% | 88.2% | 121% | 94.5% | 95.2% | 108% | 87.5% | 92.4% | 95.8% | 85.9% | 94.2% | 82% | 101%
CCOC(=O)c1cc(-c2ccc([N+](=O)[O-])cc2)n(-c2ccc(C(=O)O)c(O)c2)c1C | 58.8% | 83.5 | 103 | 103% | 65.2% | 49.6% | 9.5% (active) | 47.7% | 71.3% | 99.1% | 88.6% | 45.1% | 80.6% | 80.7% | 39% | 85.8% | 69.8% | 85.4% | 46.2% | 90%
C=C(C)[C@@H]1CC[C@]2(C)[C@H](CC=C3[C@@H]4[C@H](C)[C@@H](C)CC[C@]4(CO)CC[C@]32C)[C@@]1(C)CCCN | 60.9% | 84.5 | 43.7 | -63.1% (active) | -81.9% (active) | 4.6% (active) | -41.8% (active) | -31.6% (active) | 39.3% | -57.2% (active) | 28.4% | 1.75% (active) | -79.1% (active) | 3.87% (active) | 21.7% | 59% | 77.2% | 13% | -56.7% (active) | -46.2% (active)
CN(C)CCNC(=O)c1cccc(-c2cnc3ccc(-c4ccc5c(c4)OCO5)nn23)c1 | 69.2% | 75.3 | 58.6 | 88.4% | 4.35% (active) | 72.4% | 87.7% | 87% | 74.2% | 74.8% | 66.5% | 1.77% (active) | 88.7% | 77.9% | 42.3% | 76.7% | 106% | 66.9% | 108% | 67.7%
Cc1ccccc1/C=C1\CN(C(=O)OC(C)(C)C)C/C(=C\c2ccccc2C)C1=O | 8.22% (active) | 42.2 | 80.9 | 48.2% | -38.3% (active) | 82.6% | 20.8% | 49.1% | 25.8% | -28.5% (active) | 9.09% (active) | 5.76% (active) | 73.7% | 42.7% | 61.1% | 2.68% (active) | 24.6% | 31.2% | 74.3% | 30.7%
CCN(CC)CCNC(=O)c1cn2ncnc(Oc3ccc(NC(=O)Nc4ccc(Cl)c(C(F)(F)F)c4)c(F)c3)c2c1C | -37.4% (active) | 73.9 | 34.4 | 36.5% | -67% (active) | 22.1% | -52.3% (active) | 4.56% (active) | -86.1% (active) | -59.5% (active) | 8.01% (active) | -23% (active) | -89.7% (active) | -82.5% (active) | -44.9% (active) | 43.1% | -52.8% (active) | -79.8% (active) | -57.4% (active) | -83.2% (active)
CO/N=C(/C)c1ccc(NC(=O)CSc2nnc(-c3ccncc3)n2-c2ccccc2)cc1 | 46.9% | 24.2 | 84.9 | 39.2% | 15.9% | 3.16% (active) | -8.08% (active) | 68.4% | -43.1% (active) | 104% | 52% | 91.6% | 32.2% | 42.7% | 4.02% (active) | 13.4% | 33% | -31.2% (active) | 50.6% | 74.8%
S=C(Nc1ccc(-c2nc(N3CCOCC3)c3cccn3n2)cc1)Nc1cccnc1 | 37.7% | 38.2 | 35.7 | 46.6% | 43.2% | -3.48% (active) | 4.32% (active) | 24.1% | 36.7% | 28% | 18.6% | 26.2% | 24.7% | 41.3% | 17.9% | 53.1% | 25.6% | 10% | 50.9% | 32.1%
CC(=O)OC[C@]12CCC(C)(C)C[C@H]1[C@@]1(O)[C@H](O)C[C@@H]3[C@@]4(C)CCCNC(C)(C)[C@@H]4CC[C@@]3(C)[C@]1(C)CC2 | 106% | 102 | 98.1 | 107% | 110% | 112% | 93.6% | 106% | 101% | 117% | 111% | 106% | 106% | 103% | 117% | 106% | 102% | 103% | 101% | 92.4%
CCOC(=O)C(=Cc1cccc(Br)c1)C(=O)OCC | 17.7% | 45.2 | 65.5 | 85.1% | 68.2% | 12.9% | 23.9% | 41.8% | 47.4% | 46.6% | 4.57% (active) | 21.3% | 73.1% | 38.1% | 40.3% | 25.7% | 97% | 4.36% (active) | 35% | 32.9%
CC1=Nc2cnc(Nc3ccc(OCCN4CCCCC4)cc3)nc2Nc2ccccc21 | 71.5% | 81.3 | 42 | 81.4% | 61.6% | 32% | 70.7% | 77.2% | 48.5% | 63.7% | 57.8% | 24.1% | 58.4% | 60.6% | 33.6% | 64.9% | 76.5% | 69.6% | 87.6% | 50.6%
CCOC(=O)C1=NN(c2ccccc2)C(=O)/C1=C\N1C(=O)CC(=O)NC1=S | 99% | 92.5 | 96 | 90.1% | 106% | 102% | 88.8% | 103% | 106% | 103% | 110% | 98.2% | 97.6% | 91.8% | 117% | 93.9% | 103% | 100% | 105% | 93.7%
